In PubChem BioAssay AID1571 (National Center for Advancing Translational Sciences (NCATS), 2009):
Records with an inconclusive call do not appear. Where a call stands in place of a potency, no number is given. Values without a mark were called inactive. Activity calls are given as the source filed them. The call rests on the fitted dose curve; in most records, active means well fitted curve in the direction sought with a large enough effect; inconclusive means small, poorly fitted or top-dose-only effect, or effect the other way; inactive means flat fitted curve, though single readings scatter.

test: Total Fluorescence Confirmation Counterscreen for Inhibitors of the Interaction of Thyroid Hormone Receptor and Steroid Receptor Coregulator 2, Fluorescein Fluoroprobe; details: TRbeta/SRC2-fluorescein mix, total fluorescence interference; series mostly up to 92.2 µM
From the text: NIH Molecular Libraries Probe Production Network [MLPCN] NIH Chemical Genomics Center [NCGC] MLPCN Grant: DK058080 Assay Provider: R. Kip Guy, St. Jude Children's Research Hospital NCGC Assay Overview: Thyroid receptor (TR) regulates many homeostatic processes including basal metabolism, cardiovascular function, body weight, and lipid trafficking. TR modulators are potential therapeutics for obesity and hyperlipidemias but current thyroid analogs have undesirable side effects, particularly cardiac stimulation. To identify inhibitors that specifically prevent the interaction of TR with the steroid receptor coregulator 2 (SRC2), a fluorescence polarization assay was screened (Arnold et al., 2006). This assay detects interaction of the ligand-binding domain of human TRbeta with a fluorescein labeled SRC2 peptide, corresponding to a 20 amino acid region of the nuclear receptor interaction domain. Total fluorescence (555 nm excitation and 632 nm emission) was measured to identify potential fluorescent and light absorbing compounds. Such compounds may be artifacts that interfere with the fluorescence polarization assay. This assay is a confirmation assay for AID 1479. Arnold, L. A.; Estebanez-Perpina, E.; Togashi, M.; Shelat, A.; Ocasio, C. A.; McReynolds, A. C.; Nguyen, P.; Baxter, J. D.; Fletterick, R. J.; Webb, P.; Guy, R. K. A high-throughput screening method to identify small molecule inhibitors of thyroid hormone receptor coactivator binding. Sci STKE 2006, p 13.
NCGC Assay Protocol Summary: For screening, 5 uL/well 0.6 uM TRbeta and 20 nM SRC2 Fluorescein in protein buffer (20mM Tris hydrochloride, 100mM NaCl, 10% glycerol, 1mM EDTA, 0.01% NP-40, 1mM DTT, 1uM T3 and 5% DMSO) was dispensed into black solid 1536-well plates (Grenier) using a solenoid-based dispenser. Following transfer of 23 nL compound or DMSO vehicle by a pin tool, the plates were centrifuged 15 s at 1000 RPM and incubated 5 hr at ambient temperature. The plates were read by an Envision (Perkin Elmer) to detect fluorescence polarization of SRC2 Fluorescein (480 nm excitation and 535 nm emission). Data were normalized to unbound (all components except TRbeta) and bound SRC2 Fluorescein controls. Total fluorescence (TF) was calculated as follows: TF = S + 2P where S and P are fluorescence readings in the parallel and perpendicular channels, respectively. In this assay, we provide % activity data for each concentration as well as potencies for the active compounds.

Structure (SMILES)	Potency	total fluorescence change, positive = fluorescent
CN(C(=S)Nc1cccnc1)c1ccc(O)cc1	inactive	
COC(=O)c1ccccc1-c1ccc(C(c2c(C)[nH][nH]c2=O)c2c(C)[nH][nH]c2=O)o1		15.2% [at 5.76 µM]
Cc1cccc(Cn2c(C(=O)OC(C)C)cc3c2ccn3C)c1		8.18% [at 5.76 µM]
CC1=NN(c2ccc(F)cc2)C(=O)C1C(c1cccc(O)c1)c1c(C)[nH]n(-c2ccc(F)cc2)c1=O (stereo not given)	inactive	
CC1(C)C(N(O)C(=O)Nc2ccc(Cl)cc2)N(c2ccc(Cl)cc2)C(=O)N1CC(=O)NN (stereo not given)		17.6% [at 11.6 µM]
COc1cc(NC(C)CCCN)c2ncccc2c1 (stereo not given)	inactive	
COc1ccccc1Nc1cc2ccccc2c(=O)[nH]1	44.7 µM [fluorescent] (active)	
Cc1cc2c(NC(=O)Nc3ccccc3)cccc2nn1		9.99% [at 0.0112 µM]
CCOc1cc(N2CCOCC2)c(OCC)cc1NC(C)C(=O)N1CCN(CC)CC1 (stereo not given)		10.4% [at 11.6 µM]
CCN(CC)S(=O)(=O)c1cccc(N=NC2=C(O)CCCC2=O)c1		7.56% [at 0.0112 µM]
N#Cc1c(NC(=O)c2ccccc2Cl)n(Cc2ccccc2)c2nc3ccccc3nc12	inactive	
C=CCSc1nnc2n(-c3ccccc3OC)c(=O)c3c4c(sc3n12)CCC4	inactive	
CC(=O)NC1N=C(C)N(c2ccccc2)C1=O (stereo not given)	inactive	
CCCc1nc2c(=O)n(C)c(=O)nc-2n(C)n1	inactive	
COc1cc(C(c2c(C)[nH][nH]c2=O)c2c(C)[nH][nH]c2=O)ccc1OC(=O)c1ccccc1OC	inactive	
O=C(O)/C=C/C(=O)Nc1ccc(OC(F)(F)F)cc1Br		17.7% [at 0.0112 µM]
Cc1ccc(OC(=S)Nc2ccc(O)cc2)cc1	inactive	
COc1cc(C(c2c(C)[nH][nH]c2=O)c2c(C)[nH][nH]c2=O)ccc1OC(=O)c1cccc(C)c1	inactive	
CCCCCCN=CC1=C(O)CC(C)(C)CC1=O		-5.99% [at 0.0112 µM]
CCSc1ncc(Cl)c(C(=O)Nc2nc3ccc(OC)cc3s2)n1	inactive	

Structure (SMILES)	Potency	total fluorescence change, positive = fluorescent
CCc1ccc2c(c1)c1nc(C)sc1n2CC	inactive	
CC(=O)c1cccc(NC(=O)COC(=O)c2ccc(S(C)(=O)=O)c([N+](=O)[O-])c2)c1		9.6% [at 11.6 µM]
COc1ccc2ccc3c(c2c1)N=CC1(O3)N(C)c2ccccc2C1(C)C (stereo not given)		-5.71% [at 0.0112 µM]
COc1ccc(-c2nc(CS(=O)CC(=O)NCc3ccccn3)c(C)o2)cc1 (stereo not given)	39.8 µM [fluorescent] (active)	
CCCc1cc(=O)[nH]c(=S)[nH]1	inactive	
CN(CCO)c1nc(N)c2c(N)nc3c(c2c1C#N)CC(=O)N3C1CCCC1		13.6% [at 11.6 µM]
CN1CCc2ccc3c4c2[C@]1(C)Cc1cccc(c1-4)OCO3	100 µM [fluorescent] (active)	
Cc1[nH][nH]c(=O)c1C(c1ccc(-c2ccccc2C(=O)O)o1)c1c(C)[nH][nH]c1=O	inactive	
CCC(NC(=O)Nc1ccc(O)cc1)(C(F)(F)F)C(F)(F)F	inactive	
Cc1nc2c3cc(F)ccc3n(Cc3ccccc3F)c2s1	inactive	
CN1N=C(C(C)(C)C)CC1=O	inactive	
CC1(C)CC(=O)C(N=Nc2cccc(S(=O)(=O)N3CCOCC3)c2)=C(O)C1	inactive	
COc1cc(/C=C(\C#N)C(=O)NCC2CCCO2)ccc1OCCC(C)C (stereo not given)	inactive	
Cc1cc2ccccc2n1CCNC(=O)C(C)Oc1ccccc1 (stereo not given)	inactive	
O=c1cc(C23CC4CC(CC(C4)C2)C3)[nH][nH]1	inactive	
O=C(/C=C/c1ccco1)NC(=S)Nc1cc(C(F)(F)F)ccc1N1CCOCC1	inactive	
Cn1c(NNC(=O)c2c(F)cccc2F)cc(=O)n(C)c1=O	inactive	
Cc1nnc(SCC(=O)Nc2ccc(N(C)C)cc2)[nH]c1=O	inactive	
CN1c2ccccc2C(C)(C)C12C=Nc1c(ccc3ccccc13)O2 (stereo not given)	inactive	
Cc1c(C#N)c(O)n(CCO)c(=O)c1N=Nc1ccc2c(c1)COC2=O	inactive	
